Some test systems named below: SK-MEL-2 melanoma; EKVX NSCLC; SN12C renal; UO-31 renal; TK-10 renal; ACHN renal; CAKI-1 renal; A498 renal; CCRF-CEM leukemia; MOLT-4 leukemia; SR leukemia; RPMI-8226 leukemia; OVCAR-8 ovarian; OVCAR-5 ovarian; OVCAR-4 ovarian; SK-OV-3 ovarian; IGROV1 ovarian; OVCAR-3 ovarian; HS 578T breast; NCI/ADR-RES ovarian.
Experiment in all cases: NCI-60 one-dose screen, 48 h (100 = growth as untreated, 0 = no growth, -100 = all killed)
Settings in all cases: 10 µM unless noted

This is part of a sample that, as a whole, favours compounds with a hit. Of some 83,000 tested, about 20% had one in any assay.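 Cells were grown in 96-well plates and exposed to the test compound at a single concentration for 48 hours; results are reported as percent growth, with values below 10 considered active.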 Unmarked numbers belong to inactive results. The source made the active and inactive calls.

As for `Cc1ccc(C2(C)NC(=O)N(CC(=O)Nc3cccc(C)c3)C2=O)cc1` (centres undefined), the growth with SK-MEL-2 melanoma is 84.9%; in the assay on EKVX NSCLC, 101%; in the assay with SN12C renal it was 100%; in the assay on UO-31 renal, 82%; in the assay on TK-10 renal, 106%; with ACHN renal it was 98.6%. The growth with CAKI-1 renal is 112%; with A498 renal, 123%; in the assay on CCRF-CEM leukemia it was 112%; in the assay on MOLT-4 leukemia, 80.4%; in the assay on SR leukemia, -22.7% (active); with RPMI-8226 leukemia, 67.8%. Besides, the growth in the assay with OVCAR-8 ovarian was 105%; in the assay on OVCAR-5 ovarian, 97.1%; in the assay on OVCAR-4 ovarian, 99.3%; in the assay on SK-OV-3 ovarian, 97.6%; in the assay with IGROV1 ovarian, 105%; with OVCAR-3 ovarian, 111%. Further, the growth with HS 578T breast is 102%.

Take `O=C1NCCN1/N=C/c1c(Cl)n(Cc2ccc(Cl)cc2)c2ccccc12`: the growth is 91.7% in the assay on SK-MEL-2 melanoma; 88.9% in the assay on EKVX NSCLC; 85.8% with SN12C renal; 72.4% in the assay with UO-31 renal; 90.8% with TK-10 renal; 94.4% with ACHN renal. Also, the growth was -18.9% (active) in the assay on CAKI-1 renal; -85.5% (active) in the assay on A498 renal; 89% in the assay with CCRF-CEM leukemia; 65.6% with MOLT-4 leukemia; 78.4% in the assay on SR leukemia; 82.6% with RPMI-8226 leukemia. Besides, the growth in the assay with OVCAR-8 ovarian is 78.7%; in the assay with OVCAR-5 ovarian, 96.8%; in the assay on OVCAR-4 ovarian it was 79.1%; in the assay on SK-OV-3 ovarian, 146%; in the assay on IGROV1 ovarian it was 24.9%; in the assay on OVCAR-3 ovarian it was 84.8%. In addition, the growth in the assay with HS 578T breast is 90.3%.

Consider `CC(C)(C)c1ccc(C(=O)Nc2sc3c(c2C#N)CCC(=O)C3)cc1`, for which the growth in the assay on SK-MEL-2 melanoma is 12.8%; with EKVX NSCLC it was 19.1%; with SN12C renal, 9.18% (active); with UO-31 renal, -99% (active); in the assay on TK-10 renal, 24.3%; in the assay with ACHN renal, -84% (active). Besides, the growth in the assay on CAKI-1 renal is -74.4% (active); in the assay on A498 renal, 89.8%; with CCRF-CEM leukemia it was 8.53% (active); with MOLT-4 leukemia, 10.6%; in the assay with SR leukemia, 4.39% (active); in the assay on RPMI-8226 leukemia it was -8.65% (active). Also, the growth in the assay on OVCAR-8 ovarian is 16.6%; with OVCAR-5 ovarian, 21%; in the assay on OVCAR-4 ovarian, -73.8% (active); with SK-OV-3 ovarian, 57.4%; in the assay with IGROV1 ovarian, 25.8%; in the assay on OVCAR-3 ovarian, -29.6% (active). The growth in the assay with HS 578T breast is 30.5%.

Turning to `O=C(Nc1cccc(Cl)c1)Oc1c(Cl)c(Cl)c(Cl)c(Cl)c1Cl`, the growth in the assay on SK-MEL-2 melanoma was 100%; in the assay on EKVX NSCLC, 78.9%; in the assay on SN12C renal, 97.1%; with UO-31 renal, 72.1%; in the assay on TK-10 renal it was 125%; in the assay with ACHN renal it was 95.6%. The growth is 88.2% with CAKI-1 renal; 78.8% with A498 renal; 94.4% in the assay with CCRF-CEM leukemia; 96% in the assay on MOLT-4 leukemia; 96.3% in the assay with SR leukemia; 95.4% with RPMI-8226 leukemia. For the same compound, the growth was 98.9% with OVCAR-8 ovarian; 95.2% in the assay with OVCAR-5 ovarian; 89% in the assay on OVCAR-4 ovarian; 85% with SK-OV-3 ovarian; 87.8% in the assay with IGROV1 ovarian; 101% in the assay on OVCAR-3 ovarian. For the same compound, the growth was 82.8% in the assay on HS 578T breast and 103% in the assay with NCI/ADR-RES ovarian.

As for `COC1CC(O)C2=C(CC3C(/C(C)=C\CC=C(C)C)CCC3(C)O2)C1=O` (centres undefined), the growth with SK-MEL-2 melanoma is 96.9%; with EKVX NSCLC it was 105%; with SN12C renal it was 107%; in the assay on UO-31 renal, 89.6%; with TK-10 renal, 92.4%; with ACHN renal, 111%. Further, the growth was 107% in the assay on CAKI-1 renal; 103% in the assay with A498 renal; 88.1% in the assay with CCRF-CEM leukemia; 92.2% in the assay on MOLT-4 leukemia; 86.4% in the assay with SR leukemia; 93.6% in the assay with RPMI-8226 leukemia. Also, the growth is 99.9% in the assay with OVCAR-8 ovarian; 114% with OVCAR-5 ovarian; 113% in the assay with OVCAR-4 ovarian; 107% in the assay with SK-OV-3 ovarian; 110% in the assay with IGROV1 ovarian; 109% in the assay with OVCAR-3 ovarian. For the same compound, the growth in the assay with HS 578T breast was 98.6%.

Take `COC(=O)CCc1c(/C=C2\N=C(c3ccc[nH]3)C=C2OC)[nH]c(C)c1C(=O)OCc1ccccc1`: the growth with SK-MEL-2 melanoma was -27.8% (active); in the assay on EKVX NSCLC, 27.4%; in the assay with SN12C renal, 15.8%; in the assay on UO-31 renal, -67.2% (active); in the assay on TK-10 renal, 18.4%; with ACHN renal, 4.36% (active). For the same compound, the growth with CAKI-1 renal was -3.87% (active); in the assay with A498 renal, 15.1%; in the assay with CCRF-CEM leukemia it was 1.47% (active); in the assay with MOLT-4 leukemia, 16.9%; in the assay with SR leukemia it was -17.8% (active); in the assay with RPMI-8226 leukemia, -32.5% (active). Besides, the growth with OVCAR-8 ovarian is 7.03% (active); in the assay on OVCAR-5 ovarian, 34.1%; in the assay on OVCAR-4 ovarian, 31.3%; in the assay on SK-OV-3 ovarian, 21.5%; in the assay with IGROV1 ovarian it was 21.7%; in the assay with OVCAR-3 ovarian, -31.1% (active). In addition, the growth with HS 578T breast is -14.7% (active).

With `[2H]C([2H])([2H])Oc1ccc(/C=C/C(=O)/C=C(/C=C/c2ccc(OC([2H])([2H])[2H])c(OC([2H])([2H])[2H])c2OC([2H])([2H])[2H])OB(F)F)c(OC([2H])([2H])[2H])c1OC([2H])([2H])[2H]`, the growth with SK-MEL-2 melanoma is 94.9%; in the assay with EKVX NSCLC, 88.7%; in the assay on SN12C renal it was 56.7%; in the assay on UO-31 renal, 38.8%; with TK-10 renal it was 74.2%; in the assay with ACHN renal it was 14.4%. Further, the growth in the assay on CAKI-1 renal was 48.6%; in the assay on A498 renal, 107%; in the assay with CCRF-CEM leukemia, -2.51% (active); with MOLT-4 leukemia, 23.8%; with SR leukemia, 8.05% (active); in the assay on RPMI-8226 leukemia, 18.9%. Also, the growth in the assay with OVCAR-8 ovarian is 9.4% (active); with OVCAR-5 ovarian, 91.1%; in the assay with OVCAR-4 ovarian, 65.2%; in the assay with SK-OV-3 ovarian, 103%; with IGROV1 ovarian, 57.1%; in the assay with OVCAR-3 ovarian, 14.5%. Further, the growth is 60% in the assay with HS 578T breast and 54.6% with NCI/ADR-RES ovarian.

On to `Brc1ccc(-c2nn(-c3ccccc3)cc2-c2nn[nH]n2)s1`, for which the growth is 96.2% in the assay with SK-MEL-2 melanoma; 83.5% with EKVX NSCLC; 80% with SN12C renal; 52.8% with UO-31 renal; 102% in the assay on TK-10 renal; 89.5% in the assay with ACHN renal. In addition, the growth was 88.1% in the assay with CAKI-1 renal; 65.7% in the assay with A498 renal; 90.9% in the assay with CCRF-CEM leukemia; 99.1% with MOLT-4 leukemia; 87.4% in the assay on SR leukemia; 89.5% in the assay on RPMI-8226 leukemia. The growth is 96.3% with OVCAR-8 ovarian; 108% in the assay on OVCAR-5 ovarian; 92.7% with OVCAR-4 ovarian; 98.2% in the assay with SK-OV-3 ovarian; 102% with IGROV1 ovarian; 96.5% in the assay on OVCAR-3 ovarian. Besides, in the assay with HS 578T breast, the growth was 89.9%.

The values above are taken from PubChem BioAssay (NCI).
